Assay results: PubChem BioAssay AID1159580 (chemical genetic matrix, 2015)
Several values for one entry are separate records, joined by “and”; a condition that tells them apart may be missing. Identical values can stand only once. Hit rate of the full screen: of about 5,500 compounds, about 2,000 (36%) were called active. Not shown: some 18% with an inconclusive outcome. Rule as the data show it: active = normalized growth mostly below about 0.91 (no sharp cut-off); inconclusive = no clear call, values can overlap the other calls; inactive = mostly above about 0.92. Some of the results follow.

Test: chemical genetic growth profiling, strain panel (AID 1159580);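 also: tested at 20 µM; growth read once vehicle control cultures reached saturation at 30 °C; 1 = growth at the plate median or of vehicle wells; lower values mean less growth of the strain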
Conditions: growth OD

Measured: normalized growth

COc1ccc(CN(CCN(C)C)c2ccccn2)cc1
inactive: S. cerevisiae deletion strains, locus YJR066W, strain TOR1, stronger effect = lower value 0.997 | S. cerevisiae deletion strains, locus YJR075W, strain HOC1, stronger effect = lower value 0.979 | S. cerevisiae deletion strains, locus YKL009W, strain mrt4, stronger effect = lower value 0.954 | S. cerevisiae deletion strains, locus YKL068W, stronger effect = lower value 0.992 | S. cerevisiae deletion strains, locus YKL085W, strain MDH1 (second series), stronger effect = lower value 0.978 | S. cerevisiae deletion strains, locus YKL085W, strain MDH1, stronger effect = lower value 0.978 | S. cerevisiae deletion strains, locus YKL160W, strain elf1, stronger effect = lower value 1.04 | S. cerevisiae deletion strains, locus YKL190W, strain CNB1, stronger effect = lower value 0.996 | S. cerevisiae deletion strains, locus YKR001C, strain vps1, stronger effect = lower value 0.994 | S. cerevisiae deletion strains, locus YKR026C, strain gcn3, stronger effect = lower value 1.01 | S. cerevisiae deletion strains, locus YKR091W, strain srl3, stronger effect = lower value 1 | S. cerevisiae deletion strains, locus YLL001W, strain dnm1, stronger effect = lower value 1.01 | S. cerevisiae deletion strains, locus YLL026W, stronger effect = lower value 1.02 | S. cerevisiae deletion strains, locus YLL041C, strain sdh2, stronger effect = lower value 1.01 | S. cerevisiae deletion strains, locus YLR027C, strain aat2, stronger effect = lower value 1.02 | S. cerevisiae deletion strains, locus YLR039C, strain RIC1, stronger effect = lower value 0.996 | S. cerevisiae deletion strains, locus YLR058C, strain SHM2, stronger effect = lower value 0.997 | S. cerevisiae deletion strains, locus YLR102C, strain apc9, stronger effect = lower value 0.996 | S. cerevisiae deletion strains, locus YLR113W, strain HOG1, stronger effect = lower value 1.01 | S. cerevisiae deletion strains, locus YLR221C, strain rsa3, stronger effect = lower value 1.01 | S. cerevisiae deletion strains, locus YLR258W, strain gsy2, stronger effect = lower value 1.03 | S. cerevisiae deletion strains, locus YLR262C, strain YPT6 (second series), stronger effect = lower value 1.01 | S. cerevisiae deletion strains, locus YLR262C, strain YPT6, stronger effect = lower value 0.992 | S. cerevisiae deletion strains, locus YLR268W, strain sec22, stronger effect = lower value 0.963 | S. cerevisiae deletion strains, locus YLR320W, strain mms22, stronger effect = lower value 1.02 | S. cerevisiae deletion strains, locus YLR330W, strain CHS5, stronger effect = lower value 0.98 | S. cerevisiae deletion strains, locus YLR342W, strain FKS1 (second series), stronger effect = lower value 0.995 | S. cerevisiae deletion strains, locus YLR342W, strain FKS1, stronger effect = lower value 1.03 | S. cerevisiae deletion strains, locus YLR357W, strain rsc2, stronger effect = lower value 1.03 | S. cerevisiae deletion strains, locus YLR370C, strain arc18, stronger effect = lower value 1.02 | S. cerevisiae deletion strains, locus YLR371W, strain rom2, stronger effect = lower value 0.972 | S. cerevisiae deletion strains, locus YLR384C, strain iki3, stronger effect = lower value 1.02 | S. cerevisiae deletion strains, locus YLR418C, strain cdc73, stronger effect = lower value 1 | S. cerevisiae deletion strains, locus YML016C, strain PPZ1, stronger effect = lower value 0.997 | S. cerevisiae deletion strains, locus YML032C, strain rad52, stronger effect = lower value 0.979 | S. cerevisiae deletion strains, locus YML120C, strain ndi1, stronger effect = lower value 1.02 | S. cerevisiae deletion strains, locus YML124C, strain tub3, stronger effect = lower value 0.991 | S. cerevisiae deletion strains, locus YMR058W, strain fet3, stronger effect = lower value 1 | S. cerevisiae deletion strains, locus YMR078C, strain ctf18, stronger effect = lower value 0.992 | S. cerevisiae deletion strains, locus YMR125W, strain sto1, stronger effect = lower value 1.02 | S. cerevisiae deletion strains, locus YMR129W, stronger effect = lower value 1.01 | S. cerevisiae deletion strains, locus YMR205C, strain PFK2, stronger effect = lower value 1.02 | S. cerevisiae deletion strains, locus YMR223W, strain ubp8, stronger effect = lower value 1.02 | S. cerevisiae deletion strains, locus YMR231W, strain pep5, stronger effect = lower value 1.02 | S. cerevisiae deletion strains, locus YMR307W, strain GAS1, stronger effect = lower value 1.01 | S. cerevisiae deletion strains, locus YNL067W, strain RPL9B, stronger effect = lower value 0.996 | S. cerevisiae deletion strains, locus YNL071W, strain lat1, stronger effect = lower value 1.02 | S. cerevisiae deletion strains, locus YNL128W, strain TEP1, stronger effect = lower value 0.967 | S. cerevisiae deletion strains, locus YNL175C, strain NOP13, stronger effect = lower value 1.01 | S. cerevisiae deletion strains, locus YNL183C, strain NPR1, stronger effect = lower value 0.991 | S. cerevisiae deletion strains, locus YNL197C, strain WHI3, stronger effect = lower value 0.966 | S. cerevisiae deletion strains, locus YNL209W, strain ssb2, stronger effect = lower value 1.04 | S. cerevisiae deletion strains, locus YNL224C, strain SQS1, stronger effect = lower value 0.988 | S. cerevisiae deletion strains, locus YNL233W, strain BNI4, stronger effect = lower value 1 | S. cerevisiae deletion strains, locus YNL248C, strain rpa49, stronger effect = lower value 1.05 | S. cerevisiae deletion strains, locus YNL250W, strain rad50, stronger effect = lower value 0.985 | S. cerevisiae deletion strains, locus YNL271C, strain bni1, stronger effect = lower value 0.992 | S. cerevisiae deletion strains, locus YNL298W, strain CLA4, stronger effect = lower value 0.997 | S. cerevisiae deletion strains, locus YNL307C, strain MCK1, stronger effect = lower value 0.986 | S. cerevisiae deletion strains, locus YNL322C, strain KRE1 (second series), stronger effect = lower value 1.04 | S. cerevisiae deletion strains, locus YNR049C, strain mso1, stronger effect = lower value 1.01 | S. cerevisiae deletion strains, locus YNR052C, strain pop2, stronger effect = lower value 0.993 | S. cerevisiae deletion strains, locus YOL006C, strain TOP1, stronger effect = lower value 1.04 | S. cerevisiae deletion strains, locus YOL012C, strain htz1 0.809 | S. cerevisiae deletion strains, locus YOL147C, strain pex11, stronger effect = lower value 0.988 | S. cerevisiae deletion strains, locus YOR001W, strain rrp6, stronger effect = lower value 0.991 | S. cerevisiae deletion strains, locus YOR061W, strain CKA2, stronger effect = lower value 1 | S. cerevisiae deletion strains, locus YOR069W, strain VPS5, stronger effect = lower value 0.986 | S. cerevisiae deletion strains, locus YOR070C, strain gyp1, stronger effect = lower value 1.02 | S. cerevisiae deletion strains, locus YOR080W, strain dia2, stronger effect = lower value 1.03 | S. cerevisiae deletion strains, locus YOR083W, strain WHI5 (second series), stronger effect = lower value 0.991 | S. cerevisiae deletion strains, locus YOR083W, strain WHI5, stronger effect = lower value 0.998 | S. cerevisiae deletion strains, locus YOR106W, strain vam3, stronger effect = lower value 1.04 | S. cerevisiae deletion strains, locus YOR136W, strain idh2, stronger effect = lower value 1 | S. cerevisiae deletion strains, locus YOR144C, strain elg1, stronger effect = lower value 1 | S. cerevisiae deletion strains, locus YOR184W, strain ser1, stronger effect = lower value 1 | S. cerevisiae deletion strains, locus YOR231W, strain MKK1, stronger effect = lower value 1 | S. cerevisiae deletion strains, locus YOR265W, strain rbl2, stronger effect = lower value 1.02 | S. cerevisiae deletion strains, locus YOR270C, strain vph1, stronger effect = lower value 1.08 | S. cerevisiae deletion strains, locus YOR290C, strain snf2, stronger effect = lower value 1.04 | S. cerevisiae deletion strains, locus YOR316C, strain cot1, stronger effect = lower value 0.988 | S. cerevisiae deletion strains, locus YPL051W, strain arl3, stronger effect = lower value 1.04 | S. cerevisiae deletion strains, locus YPL078C, strain atp4, stronger effect = lower value 1.04 | S. cerevisiae deletion strains, locus YPL106C, strain sse1, stronger effect = lower value 1.04 | S. cerevisiae deletion strains, locus YPL240C, strain hsp82, stronger effect = lower value 1.01 | S. cerevisiae deletion strains, locus YPL241C, strain CIN2, stronger effect = lower value 0.995 and 0.99 | S. cerevisiae deletion strains, locus YPL256C, strain CLN2, stronger effect = lower value 1.05 | S. cerevisiae deletion strains, locus YPR119W, strain clb2, stronger effect = lower value 0.988 | S. cerevisiae deletion strains, locus YPR141C, strain kar3, stronger effect = lower value 0.981 | S. cerevisiae deletion strains, locus YPR163C, strain tif3, stronger effect = lower value 0.988 | S. cerevisiae deletion strains, locus YPR167C, strain met16, stronger effect = lower value 0.983 | S. cerevisiae deletion strains, strain wtn01, stronger effect = lower value 0.984 | S. cerevisiae strains, strain wild type, stronger effect = lower value 0.992
